Among the data in PubChem BioAssay (EPA / NIEHS) are outcome and AC50 values, retold here.

Where “and” joins values, the source holds several entries; their conditions need not be identical. Equal entries are not always repeated. Calls of active or inactive are those of the source. Rule for the calls: active = hit-call score of the fitted dose curve at least 0.9, where 1 is the maximum; inactive = score below 0.9.

Read-out in the experiment: Basic fibroblast growth factor (bFGF), FGF2 (gene 2247)
Kind of experiment: BSK_MyoF_bFGF: BioMAP Diversity Plus: MyoF Assay for Basic fibroblast growth factor (bFGF) Biomarker Activity (AID 2284246). Particulars: primary human lung fibroblasts. As to the method:
BSK_MyoF is a cell-based, multiplexed-readout assay that uses lung fibroblasts, a human […] primary cell, with measurements taken at 24 hours after chemical dosing in a microplate: 96-well plate.BSK_MyoF_bFGF is an assay component measured in the BSK_MyoF assay. It measures bFGF antibody related to regulation of gene expression using ELISA technology.Data from the assay component BSK_MyoF_bFGF was analyzed at the endpoint, BSK_MyoF_bFGF, in the positive analysis fitting direction relative to DMSO as the negative control and baseline of activity. Using a type of binding reporter, gain or loss-of-signal activity can be used to understand protein changes. To generalize the intended target to other relatable targets, this assay endpoint is annotated to the 'growth factor' intended target family, where the subfamily is 'basic fibroblast growth factor '.
The levels of cell surface (or secreted, indicated by the prefix "s") biomarker endpoints were measured by ELISA. Overt cytotoxicity to cells in confluent adherent cultures (all systems other than the BT system) was assessed by measuring total protein levels using sulforhodamine B (SRB) staining in parallel cultures at the time of biomarker measurements, indicated as SRB endpoints. For proliferation assays for adherent cell types, individual cell types are cultured at sub-confluence and relative cell numbers quantified by SRB staining at time points optimized for each system (48 h: 3C and CASM3C systems; 72 h: BT and HDF3CGF systems; 96 h: SAg system). SRB was performed by staining cells with 0.1% SRB after fixation with 10% TCA and reading wells at 560 nm.Viability and proliferation of PBMC (T cells) was quantified by Alamar Blue reduction for the SAg and BT systems. For PBMC viability (referred to as PBMC Cytotoxicity within the assay endpoint names), cells were plated (75,000/well in a 96-well plate) and then chemical samples added for 1 h before addition of activators, SEB and TSST-1 (20 ng/mL final concentration each). Cells were incubated for 90 h. Then, Alamar Blue (20 uL/well) (Invitrogen, Cat DAL1100) was added for 6 h, and the plates were read with a fluorescence microplate reader at 546/580 nm (excitation/emission). For PBMC proliferation, cells were plated and activated as above but incubated for only 16 h prior to addition of Alamar Blue. Plates were read after 6 h.
In the case of `COC(=O)c1sccc1S(=O)(=O)NC(=O)Nc1nc(C)nc(OC)n1`, the result was inactive.

As for `O=C(O)C(F)(F)C(F)(F)C(F)(F)C(F)(F)C(F)(F)C(F)(F)C(F)(F)C(F)(F)C(F)(F)C(F)(F)F`, the AC50 – broadly, the concentration giving half of the maximal activity seen – is 5.14 µM (active) and 6.09 µM (active).

For `O=[N+]([O-])c1ccc2c3c(cccc13)CC2`, the outcome was inactive.

In the case of `ClC1=C(Cl)[C@]2(Cl)[C@H]3[C@H]([C@H]4C=C[C@H]3C4)[C@@]1(Cl)C2(Cl)Cl`, the outcome was inactive.

Regarding `O=S(=O)(c1ccc(Cl)cc1)c1ccc(Cl)cc1`, the result was inactive.

In the case of `CCOP(=S)(OCC)SCCS(=O)(=O)CC`, the outcome was inactive.

In the case of `O=Cc1cccc(Oc2ccccc2)c1`, the result was inactive.

As to `O=C(O)CCC(F)(C(F)(F)F)C(F)(F)F`, the outcome was inactive.

In the case of `CCNc1nc(NC(C)(C)C)nc(SC)n1`, the outcome was inactive.

Consider `CCOC(=O)/C=C(C)/C=C/C[C@@H](C)CCCC(C)C`, for which the AC50 is 32.5 µM (active).

In the case of `CC(C)CCCCCCOC(=O)c1ccccc1C(=O)OCCCCCCC(C)C`, the outcome was inactive.

Turning to `CC(C)c1ccc(CO)cc1`, the result was inactive.

Turning to `Nc1ncc([N+](=O)[O-])s1`, the result was inactive.

As for `O=C(O)C(F)(F)C(F)(F)C(F)(F)C(F)(F)C(F)(F)C(F)(F)F`, the outcome was inactive.

In the case of `NC(=S)Nc1ccccc1`, the result was inactive.

Take `Oc1ccc(-c2ccccc2)cc1`: the result was inactive.

In the case of `ClC(Cl)=C(Cl)C(Cl)=C(Cl)Cl`, the result was inactive.

As for `COP(=S)(OC)Oc1ccc(S(=O)(=O)N(C)C)cc1`, the result was inactive.

Consider `BrCCBr`, for which the outcome was inactive.

For `Nc1cccc2ccccc12`, the outcome was inactive.

Regarding `CCOP(=S)(OCC)Oc1ccc(S(C)=O)cc1` (stereo unspecified), the result was inactive.

As to `C(=NC1CCCCC1)=NC1CCCCC1`, the AC50 is 11.9 µM (active).

Turning to `CCCCCCCCC(=O)NCc1ccc(O)c(OC)c1`, the outcome was inactive.

As to `CCCCC(CC)CO[N+](=O)[O-]` (stereo unspecified), the result was inactive.

Regarding `CCSC(C)CC1CC(=O)C(C(CC)=NOC/C=C/Cl)=C(O)C1` (stereo unspecified), the outcome was inactive.

As for `Oc1c(I)cc(I)cc1I`, the outcome was inactive.

`COc1cc(OC)nc(NC(=O)NS(=O)(=O)c2ncccc2C(=O)N(C)C)n1`: the outcome was inactive.

With `CC(=O)C(Cl)C(=O)N(C)C` (stereo unspecified), the result was inactive.

Turning to `COP(=S)(OC)Oc1ccc(Sc2ccc(OP(=S)(OC)OC)cc2)cc1`, the result was inactive.

As for `COP(=S)(OC)Oc1c(Cl)cc(C)cc1Cl`, the result was inactive.

As for `CC1(C)Cc2cccc(O)c2O1`, the result was inactive.

As for `COP(=S)(OC)Oc1cc(Cl)c(Cl)cc1Cl`, the outcome was inactive.

`Nc1ccc(-c2ccc(N)c(Cl)c2)cc1Cl`: the outcome was inactive.

With `O=C(OC1CCCCC1)c1ccccc1C(=O)OC1CCCCC1`, the result was inactive.

In the case of `COC[C@H](C)N(C(=O)CCl)c1c(C)csc1C`, the outcome was inactive.

Consider `OCc1ccco1`, for which the result was inactive.
